For 11 compounds, outcome and AC50 results are on record in PubChem BioAssay (EPA / NIEHS).

“And” between values parts separate entries of the source, which are not always exact repeats. Identical values can stand only once. Records with an inconclusive call do not appear. The source made the active and inactive calls. The calls were made as follows, unless noted: active = hit-call score of the fitted dose curve at least 0.9, where 1 is the maximum; inactive = score below 0.9.

Read-out in test [1]: E-selectin (Homo sapiens) (UniProt P16581)
Nature of the test: BSK_SAg_Eselectin: BioMAP Diversity Plus: SAg Assay for Eselectin Biomarker Activity (AID 2283091). The note with it: primary human HUVEC with PBMC; actives raise or lower the signal. The method in brief: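 Cell-surface E-selectin is read by ELISA at 24 h in the SAg co-culture of HUVEC and PBMC. Curves are fitted in both directions relative to DMSO. Parallel SRB total-protein staining tracks overt toxicity.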

Read-out in test [2]: Monokine induced gamma interferon (MIG), CXCL9 (gene 4283)
Nature of the test: BSK_SAg_MIG: BioMAP Diversity Plus: SAg Assay for Monokine induced gamma interferon (MIG) Biomarker Activity (AID 2283092). The conditions noted are these: primary human HUVEC with PBMC; actives raise or lower the signal. Put shortly:
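Endothelial cells and PBMC were co-cultured, exposed to test chemicals, and sampled 24 h later. MIG was measured by ELISA, and responses were fitted in both directions relative to DMSO.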

The nature of test [3]: BSK_SAg_PBMCCytotoxicity: PBMC Cytotoxicity Assessment in the BioMAP Diversity Plus: SAg Assay (AID 2283093).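 Also: PBMC viability measured as Alamar Blue reduction fluorescence at 546/580 nm; fitted both ways against DMSO so a hit may be loss or gain of signal.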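 As to AC50: PBMC superantigen activated with SEB plus TSST-1 one hour after compound addition.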 The note with it: primary human HUVEC with PBMC. The method in brief: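 Compound added to 75,000 PBMC/well for 1 h; SEB and TSST-1 then added at 20 ng/mL final each; 90 h incubation; Alamar Blue 6 h; read 546/580 nm ex/em. Activity fitted bidirectionally relative to DMSO baseline.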

Read-out in test [4]: Interleukin-8 (IL8), CXCL8 (gene 3576)
Nature of the test: BSK_SAg_IL8: BioMAP Diversity Plus: SAg Assay for Interleukin-8 (IL8) Biomarker Activity (AID 2283094). The conditions noted are these: primary human HUVEC with PBMC; actives raise or lower the signal. The method in brief:
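Human umbilical vein endothelial cells co-cultured with peripheral blood mononuclear cells; IL-8 measured by ELISA 24 h after chemical dosing. Bidirectional concentration-response fitting used DMSO as negative control and activity baseline.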

Test [5] can be described thus: BSK_SAg_Proliferation: Cell Proliferation Assessment in the BioMAP Diversity Plus: SAg Assay (AID 2283095).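 Also: relative cell number as total protein by SRB absorbance in sub-confluent culture.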 The note with it: primary human HUVEC with PBMC. Put shortly: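 Human umbilical vein endothelial cells co-cultured with peripheral blood mononuclear cells; total protein measured by sulforhodamine B staining (0.1% SRB after 10% TCA fixation), absorbance at 560 nm, at 96 h. Bidirectional fit against DMSO baseline.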

Test [6] in a line: BSK_SAg_SRB: Viability Assessment in the BioMAP Diversity Plus: SAg Assay (AID 2283096).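 Also: cells read one day after compound addition; hits may be either gain or loss of signal compared with DMSO.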 The conditions noted are these: primary human HUVEC with PBMC. Put shortly:
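Total protein by sulforhodamine B staining, 24 h after dosing, in HUVEC–PBMC co-culture; DMSO-referenced bidirectional fitting.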

The target in test [7] is human CYP19A1, CYP19A1 (gene 1588) (UniProt P11511). Nature of the test: NVS_ADME_hCYP19A1: NovaScreen (NVS) CYP450-related Enzyme Activity (ADME) Assay for human CYP19A1 (AID 2283098; active = hit-call score of the fitted dose curve at least 0.9, where 1 is the maximum;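 as to AC50: potency for inhibitors seen as loss of fluorescent enzyme signal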). The method in brief:
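Biochem, cell-free; recombinant enzyme + specific substrate; fluorescence intensity at 0.5 h post-dose; 10 uM duplicate primary, conc. series for actives; acetonitrile = negative control/baseline; positive and negative controls on every plate.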

Test [8] concerns the target human CYP1A1, CYP1A1 (gene 1543) (UniProt P04798). Nature of the test: NVS_ADME_hCYP1A1: NovaScreen (NVS) CYP450-related Enzyme Activity (ADME) Assay for human CYP1A1 (AID 2283100; active = hit-call score of the fitted dose curve at least 0.9, where 1 is the maximum). Put shortly:
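Chemicals were first tested in duplicate at 10 uM, and those passing a 30% inhibition threshold were rerun as concentration series topping at 20 uM. Fluorescence read-out of recombinant enzyme turnover after 1 h, relative to acetonitrile.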

Test [9] deals with Cytochrome P450 3A4 (Homo sapiens) (UniProt P08684). Nature of the test: NVS_ADME_hCYP3A4: NovaScreen (NVS) CYP450-related Enzyme Activity (ADME) Assay for human CYP3A4 (AID 2283110; active = hit-call score of the fitted dose curve at least 0.9, where 1 is the maximum). The method in brief: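 Compounds were first screened in duplicate at 10 uM against recombinant CYP3A4 produced in insect cells, then actives were run in concentration series. Enzyme activity was measured by fluorescence after 0.33 hour, with acetonitrile as baseline.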

Test [10] has as its target Cytochrome P450 2C19 (Homo sapiens) (UniProt P33261). Nature of the test: NVS_ADME_hCYP2C19: NovaScreen (NVS) CYP450-related Enzyme Activity (ADME) Assay for human CYP2C19 (AID 2283113; active = hit-call score of the fitted dose curve at least 0.9, where 1 is the maximum;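 also: potency for inhibition seen as loss of fluorescent signal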). Put shortly: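 Compounds first screened in duplicate at 10 uM, then confirmed in concentration series. Insect-cell-expressed human CYP2C19 turned over a fluorogenic substrate, and fluorescence was read after 1 h. Inhibition taken as signal loss relative to acetonitrile.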

For test [11], the target named is human CYP2D6, CYP2D6 (gene 1565) (UniProt P10635). Nature of the test: NVS_ADME_hCYP2D6: NovaScreen (NVS) CYP450-related Enzyme Activity (ADME) Assay for human CYP2D6 (AID 2283107; active = hit-call score of the fitted dose curve at least 0.9, where 1 is the maximum). Put shortly:
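Fluorescence readout of recombinant CYP2D6 (insect-cell derived) activity after 1 h incubation with test chemical. Acetonitrile served as baseline, loss-of-signal direction. Single-concentration duplicate screening at 10 uM preceded concentration-response retesting.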

Test [12] concerns the target rat CYP2A1, Cyp2a1 (gene 24894) (UniProt P11711). Nature of the test: NVS_ADME_rCYP2A1: NovaScreen (NVS) CYP450-related Enzyme Activity (ADME) Assay for rat CYP2A1 (AID 2283114). Put shortly: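 Recombinant rat CYP2A1, cell-free, fluorogenic substrate turnover read by fluorescence intensity 0.75 h after dosing. Primary screen at 10 uM in duplicate; actives rerun as concentration-response up to 20 uM; loss of signal versus acetonitrile control.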

Test [13] has as its target rat CYP2A2, Cyp2a2 (gene 24895) (UniProt P15149). Nature of the test: NVS_ADME_rCYP2A2: NovaScreen (NVS) CYP450-related Enzyme Activity (ADME) Assay for rat CYP2A2 (AID 2283116; active = hit-call score of the fitted dose curve at least 0.9, where 1 is the maximum). Put shortly: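 Cell-free recombinant rat CYP2A2 activity with fluorogenic substrate, fluorescence read 0.2 h after dosing. Chemicals screened at 10 uM in duplicate, hits then run in concentration-response up to 20 uM; signal loss versus acetonitrile baseline.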

For test [14], the target named is rat CYP2C13, Cyp2c13 (gene 171521) (UniProt P20814). Nature of the test: NVS_ADME_rCYP2C13: NovaScreen (NVS) CYP450-related Enzyme Activity (ADME) Assay for rat CYP2C13 (AID 2283121; active = hit-call score of the fitted dose curve at least 0.9, where 1 is the maximum). The method in brief:
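Recombinant rat CYP2C13 with fluorogenic substrate, 0.75 h cell-free incubation; primary screen in duplicate at 10 uM, actives followed in concentration series. Fluorescence loss relative to acetonitrile control indicates inhibition.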

The test system of the next test is rat CYP3A1, gene 25642. Nature of the test: NVS_ADME_rCYP3A1: NovaScreen (NVS) CYP450-related Enzyme Activity (ADME) Assay for rat CYP3A1 (AID 2283126; active = hit-call score of the fitted dose curve at least 0.9, where 1 is the maximum). The method in brief: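 Cell-free recombinant CYP assay with fluorescent substrate, read 0.5 h after dosing. Screened at 10 uM in duplicate, hits at up to 20 uM in concentration-response; loss of signal versus acetonitrile baseline.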

Sequence of rat CYP2C13, Cyp2c13 (gene 171521) (P20814 whole entry, looked up): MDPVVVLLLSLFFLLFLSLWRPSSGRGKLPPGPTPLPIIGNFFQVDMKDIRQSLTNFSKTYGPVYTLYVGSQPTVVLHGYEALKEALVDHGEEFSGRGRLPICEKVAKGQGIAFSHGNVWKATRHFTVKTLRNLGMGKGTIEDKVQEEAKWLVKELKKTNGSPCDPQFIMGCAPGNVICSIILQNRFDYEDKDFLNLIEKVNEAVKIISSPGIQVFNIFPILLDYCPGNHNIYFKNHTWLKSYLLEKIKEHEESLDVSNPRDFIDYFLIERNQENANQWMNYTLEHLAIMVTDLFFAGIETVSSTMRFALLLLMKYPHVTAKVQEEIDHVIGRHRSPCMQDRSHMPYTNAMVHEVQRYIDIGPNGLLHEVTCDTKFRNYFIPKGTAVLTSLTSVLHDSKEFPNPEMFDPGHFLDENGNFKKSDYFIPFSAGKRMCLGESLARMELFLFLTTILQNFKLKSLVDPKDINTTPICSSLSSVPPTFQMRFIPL
Sequence of human CYP19A1, CYP19A1 (gene 1588) (P11511 whole entry, looked up): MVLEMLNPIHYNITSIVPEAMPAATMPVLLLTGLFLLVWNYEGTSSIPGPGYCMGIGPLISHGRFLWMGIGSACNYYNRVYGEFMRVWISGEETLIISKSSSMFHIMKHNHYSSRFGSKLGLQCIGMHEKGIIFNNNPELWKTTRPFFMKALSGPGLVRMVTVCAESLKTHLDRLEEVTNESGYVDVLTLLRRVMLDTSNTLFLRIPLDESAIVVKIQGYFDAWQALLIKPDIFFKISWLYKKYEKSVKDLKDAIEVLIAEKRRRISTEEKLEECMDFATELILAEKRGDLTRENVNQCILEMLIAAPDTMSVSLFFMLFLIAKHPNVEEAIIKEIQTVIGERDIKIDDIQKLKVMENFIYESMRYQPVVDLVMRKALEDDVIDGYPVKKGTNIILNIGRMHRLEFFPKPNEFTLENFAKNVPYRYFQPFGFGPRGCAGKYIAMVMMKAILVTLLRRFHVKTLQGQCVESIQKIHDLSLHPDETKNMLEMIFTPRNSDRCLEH
Sequence of E-selectin (Homo sapiens) (P16581 whole entry, looked up): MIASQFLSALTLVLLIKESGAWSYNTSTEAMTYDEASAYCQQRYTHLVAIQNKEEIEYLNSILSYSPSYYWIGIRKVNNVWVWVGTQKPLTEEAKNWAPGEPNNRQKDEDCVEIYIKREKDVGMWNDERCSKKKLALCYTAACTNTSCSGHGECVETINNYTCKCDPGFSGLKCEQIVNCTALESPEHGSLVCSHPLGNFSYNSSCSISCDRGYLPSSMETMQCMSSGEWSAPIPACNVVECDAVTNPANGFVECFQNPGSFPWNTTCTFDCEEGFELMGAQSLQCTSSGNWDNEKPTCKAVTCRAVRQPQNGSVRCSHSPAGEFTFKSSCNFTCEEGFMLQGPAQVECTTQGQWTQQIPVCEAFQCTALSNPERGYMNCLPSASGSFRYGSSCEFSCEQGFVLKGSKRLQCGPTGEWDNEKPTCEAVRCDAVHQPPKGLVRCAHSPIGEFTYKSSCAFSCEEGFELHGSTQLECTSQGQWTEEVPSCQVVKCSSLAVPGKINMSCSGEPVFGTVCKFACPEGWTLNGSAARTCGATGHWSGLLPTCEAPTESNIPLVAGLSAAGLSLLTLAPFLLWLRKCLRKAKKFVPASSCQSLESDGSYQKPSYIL
Sequence of Cytochrome P450 3A4 (Homo sapiens) (P08684 whole entry, looked up): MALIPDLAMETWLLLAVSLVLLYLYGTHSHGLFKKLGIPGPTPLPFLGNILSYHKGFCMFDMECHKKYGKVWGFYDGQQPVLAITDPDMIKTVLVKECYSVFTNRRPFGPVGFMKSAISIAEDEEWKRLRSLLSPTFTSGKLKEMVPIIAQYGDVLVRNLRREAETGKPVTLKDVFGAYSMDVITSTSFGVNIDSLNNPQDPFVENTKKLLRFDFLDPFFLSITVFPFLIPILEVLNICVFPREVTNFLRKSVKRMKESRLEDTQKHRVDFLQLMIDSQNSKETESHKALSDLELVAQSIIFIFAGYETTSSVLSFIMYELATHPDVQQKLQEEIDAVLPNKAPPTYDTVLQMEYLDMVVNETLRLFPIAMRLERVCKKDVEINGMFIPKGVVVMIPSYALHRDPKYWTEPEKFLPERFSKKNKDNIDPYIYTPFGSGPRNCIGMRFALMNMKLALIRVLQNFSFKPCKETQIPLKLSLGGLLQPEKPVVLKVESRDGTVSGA
Sequence of rat CYP2A1, Cyp2a1 (gene 24894) (P11711 whole entry, looked up): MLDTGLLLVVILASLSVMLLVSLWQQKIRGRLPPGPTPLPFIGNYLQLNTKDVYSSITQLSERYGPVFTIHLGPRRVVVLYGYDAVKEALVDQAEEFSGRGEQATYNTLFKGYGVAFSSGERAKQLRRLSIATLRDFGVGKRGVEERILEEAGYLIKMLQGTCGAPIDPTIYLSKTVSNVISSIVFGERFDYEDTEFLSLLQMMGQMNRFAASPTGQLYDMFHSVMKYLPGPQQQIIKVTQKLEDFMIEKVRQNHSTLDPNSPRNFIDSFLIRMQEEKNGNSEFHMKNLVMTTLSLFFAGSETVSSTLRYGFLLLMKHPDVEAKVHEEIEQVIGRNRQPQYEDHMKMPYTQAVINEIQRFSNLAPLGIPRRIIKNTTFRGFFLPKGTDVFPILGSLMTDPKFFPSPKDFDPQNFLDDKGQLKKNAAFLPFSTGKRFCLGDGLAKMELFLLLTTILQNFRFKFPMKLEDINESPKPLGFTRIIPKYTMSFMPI
Sequence of rat CYP2A2, Cyp2a2 (gene 24895) (P15149 whole entry, looked up): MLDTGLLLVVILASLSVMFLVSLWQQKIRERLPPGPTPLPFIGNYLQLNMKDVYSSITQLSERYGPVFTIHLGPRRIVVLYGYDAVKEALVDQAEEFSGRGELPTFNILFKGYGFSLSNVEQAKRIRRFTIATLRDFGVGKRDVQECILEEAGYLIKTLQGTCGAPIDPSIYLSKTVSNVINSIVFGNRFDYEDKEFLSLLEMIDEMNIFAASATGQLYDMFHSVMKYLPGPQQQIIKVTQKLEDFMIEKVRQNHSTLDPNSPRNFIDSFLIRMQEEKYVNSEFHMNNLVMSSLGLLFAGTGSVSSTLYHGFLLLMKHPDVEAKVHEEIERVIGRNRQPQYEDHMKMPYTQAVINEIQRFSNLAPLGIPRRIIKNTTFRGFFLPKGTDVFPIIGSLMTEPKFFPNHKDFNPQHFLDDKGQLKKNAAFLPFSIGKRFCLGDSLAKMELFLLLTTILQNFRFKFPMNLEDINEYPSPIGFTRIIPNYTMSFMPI
Sequence of human CYP2D6, CYP2D6 (gene 1565) (P10635 whole entry, looked up): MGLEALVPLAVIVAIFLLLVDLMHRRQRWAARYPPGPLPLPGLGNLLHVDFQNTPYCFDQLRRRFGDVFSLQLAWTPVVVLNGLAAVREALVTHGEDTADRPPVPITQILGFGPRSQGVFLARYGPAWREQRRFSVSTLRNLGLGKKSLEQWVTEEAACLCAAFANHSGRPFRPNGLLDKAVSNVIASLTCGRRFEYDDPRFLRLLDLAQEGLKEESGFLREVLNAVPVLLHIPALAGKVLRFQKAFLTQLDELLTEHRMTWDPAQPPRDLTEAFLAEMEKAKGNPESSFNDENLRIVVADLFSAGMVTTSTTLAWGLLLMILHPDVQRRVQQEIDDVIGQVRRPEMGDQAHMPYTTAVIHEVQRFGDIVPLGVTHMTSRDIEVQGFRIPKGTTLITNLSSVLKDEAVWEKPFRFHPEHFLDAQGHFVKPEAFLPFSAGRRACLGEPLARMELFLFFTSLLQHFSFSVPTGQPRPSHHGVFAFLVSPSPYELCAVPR
Sequence of human CYP1A1, CYP1A1 (gene 1543) (P04798 whole entry, looked up): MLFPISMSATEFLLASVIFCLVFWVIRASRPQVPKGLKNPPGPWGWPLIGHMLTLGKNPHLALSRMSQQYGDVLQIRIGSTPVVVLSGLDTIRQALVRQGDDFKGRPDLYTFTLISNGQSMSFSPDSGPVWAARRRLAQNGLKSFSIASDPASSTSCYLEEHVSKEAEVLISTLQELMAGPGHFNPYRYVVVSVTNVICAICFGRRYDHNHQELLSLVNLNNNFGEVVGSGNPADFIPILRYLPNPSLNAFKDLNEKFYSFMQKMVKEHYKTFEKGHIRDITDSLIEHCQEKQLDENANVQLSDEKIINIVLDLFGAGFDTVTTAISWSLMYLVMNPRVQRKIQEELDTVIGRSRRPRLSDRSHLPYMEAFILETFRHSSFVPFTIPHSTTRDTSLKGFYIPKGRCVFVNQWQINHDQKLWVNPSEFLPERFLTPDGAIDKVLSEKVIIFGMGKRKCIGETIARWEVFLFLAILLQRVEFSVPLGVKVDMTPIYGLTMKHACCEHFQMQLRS

`OCCN1CCOCC1`: the result in [1], in test [2], in test [3], in test [4], in test [5] and in [6] was inactive.

Regarding `CC(=O)C1=C(C)[C@@H]2C[C@@]3(C1)[C@H](C)CC[C@H]3C2(C)C`, in test [7], the result was inactive.

For the compound `O=C(c1ccc(OCCN2CCCCC2)cc1)c1c(-c2ccc(O)cc2)sc2cc(O)ccc12`, the AC50 (usually the concentration at which the activity in the assay is half-maximal) in test [1] was 37.4 µM (active); in test [2], 34.7 µM (active); in test [3], 26.2 µM (active); in test [4] it was 28.9 µM (active); in test [5], 14.6 µM (active); in test [6], 24.1 µM (active). In addition, the AC50 in test [7] is 4.25 µM (active) [middle of 4 runs]; in test [8], 6.33 µM (active). In addition, the compound was classed as inactive in test [9].

Regarding `C=C(C)C(=O)OCCC(F)(F)C(F)(F)C(F)(F)C(F)(F)C(F)(F)C(F)(F)C(F)(F)C(F)(F)F`, the outcome in test [1], in [2], in test [3], in test [4], in test [5] and in [6] was inactive.

On to `CC(=O)OC(C)(C)C1CC=C(C)CC1` (centres undefined), for which the result in test [1], in test [2], in [3], in test [4], in test [5] and in test [6] was inactive. For the same compound, the AC50 in test [10] is 3.56 µM (active).

Take `c1ccc(OCCOc2ccccc2)cc1`: the result in test [1], in test [2], in test [3], in [4], in test [5] and in [6] was inactive.

With `CCn1cc(C(=O)O)c(=O)c2ccc(C)nc21`, the result in test [1], in test [2], in test [3], in [4], in test [5] and in test [6] was inactive.

Take `C=CC(=O)OCC(CO)(COC(=O)C=C)COC(=O)C=C`: the half-maximal activity concentration (AC50) is 0.333 µM (active) in test [1]; 0.601 µM (active) in test [2]; 0.0476 µM (active) in test [3]; 0.219 µM (active) in [4]; 0.0305 µM (active) in test [5]; 2.13 µM (active) in [6]. Also, the concentration at half-maximal activity (AC50) in test [10] was 1.76 µM (active).

On to `CCCCCCCCOC(=O)c1ccc(O)cc1`, for which the AC50 in test [7] is 7.86 µM (active).

`O=S1(=O)CC(Cl)(Cl)C(Cl)(Cl)C1`: the AC50 in [1] was 0.224 µM (active); in test [2], 2.75 µM (active); in [3], 0.515 µM (active); in test [4] it was 0.337 µM (active); in [5], 0.0797 µM (active); in test [6], 0.655 µM (active). Moreover, the AC50 was 4.55 µM (active) in [11] and 0.431 µM (active) in test [9].

As for `C[C@]12CC[C@@H]3c4ccc(O)cc4CC[C@H]3[C@@H]1CC[C@@H]2O`, the outcome was “inactive” in test [1]; “inactive” in test [3]; “inactive” in test [4]; “inactive” in test [7]; “inactive” in [12]; “inactive” in the test on rat CYP3A1, gene 25642. In addition, the AC50 in [2] is 20 µM (active); in test [5], 13.5 µM (active); in test [6] it was 10.3 µM (active); in test [10], 813 nM (active) and 2.14 µM (active); in [13], 6.22 µM (active); in [14], 492 nM (active) and 892 nM (active) and 748 nM (active).
